# In all, about 69,000 compounds went through this assay and about 8,600 (12%) showed an effect of 50% or more. Only a selection was taken, and strong results are over-represented in it overall.
# System: Plasmodium berghei
# Assay: Screen against P. berghei liver stage (PbLuc), transformed with Luciferase, at 10uM
# Format: functional, HepG2
# Settings: tested at 10 uM
row,Structure (SMILES),INHIBITION [%]
1,CCC1(CC)CC(=O)N(CC(O)c2ccc(F)cc2)C1=O (stereo not drawn),-15
2,Cc1cc(N2CCCN(C(=O)Cc3cccnc3)CC2)ccn1,58.6
3,COCC(=O)N1CCC2(CCC2NC(=O)c2ccn(C)c2)CC1 (stereo not drawn),41.6
4,COc1nn(C)c2c1CCCN(S(=O)(=O)c1cccc(C)c1)C2,80.2
5,CC(C)c1noc(C(C)N2CCN(CCCN3CCCC3=O)CC2)n1 (stereo not drawn),-38.7
6,Cc1ccc(CN[C@@H]2COC[C@H]2Cc2cc(C)no2)cc1,-22.6
7,CCCC(=O)N1CCN(Cc2cc(-c3ccncc3)nn2C)CC1,8.72
8,Cc1occc1C(=O)N1C[C@@H]2[C@@H](C1)OCC(=O)N2Cc1cccnc1,-6.23
9,CCc1cc(N2CCC(NC3CCOCC3)CC2)nc(N(C)C)n1,29.1
10,Cc1cccc(N2CC[C@@H]3CN(C(=O)c4ccco4)CCO[C@@H]3C2)n1,49.5
11,Cc1cc(NC(=O)N2CCN(C)CC2C)n(CCC#N)n1 (stereo not drawn),53.4
12,CSc1ccc(S(=O)(=O)N2CCCCC2CCNC(C)=O)cc1 (stereo not drawn),11.8
13,CCNC(=O)N1CCC(NC(=O)NCCCc2cccc(F)c2)C1 (stereo not drawn),35
14,CC(CCN1CCCn2nc(CNS(C)(=O)=O)cc2C1)c1ccccc1 (stereo not drawn),27.6
15,CCn1cc(S(=O)(=O)NC(=O)CCc2c[nH]c3ccccc23)cn1,61.5
16,N#CC1(NC(=O)c2ccc(-c3nc(C4CC4)n[nH]3)cc2)CCC1,28.8
17,O=C(O)c1ccccc1CN1CCC2(Cc3ccccc3CNC2=O)C1 (stereo not drawn),40
18,CCOC(=O)c1n[nH]cc1-c1cncn1CCCn1nc(C)cc1C,15.9
19,Cc1noc(C)c1CN1CCN(C(=O)C(C(C)C)n2cncn2)CC1 (stereo not drawn),7.44
20,c1ccc(CCc2n[nH]c(CCN3CCCCC3)n2)cc1,38.5
21,Cc1cn2c(n1)CCC(NC(=O)c1cc(C3CC3)[nH]n1)C2 (stereo not drawn),-1.14
22,O=C(CCn1cc(Cl)cn1)N1CCCC(O)(CO)CC1 (stereo not drawn),-15.6
23,Cn1cc(C2CCCN2C(=O)Cn2c(=O)oc3ccccc32)cn1 (stereo not drawn),-19.1
24,COCCN1CCCC2(CCN(c3nc(C)nc4ccsc34)C2)C1=O (stereo not drawn),41.8
25,CCO[C@@H]1C[C@H]2CN(S(=O)(=O)c3cccs3)CCN2C1,57.1
26,Cc1nc(C)n(CC2CCCN2CC(=O)Nc2cccnc2)n1 (stereo not drawn),-6.39
27,Cc1nc(C(=O)N2CCCC(c3nc(C(C)C)cs3)C2)c[nH]1 (stereo not drawn),8.12

row,Structure (SMILES),INHIBITION [%]
1,Cn1cc(C2COC3(CCN(C(=O)c4ccccn4)CC3)C2)cn1 (stereo not drawn),42.7
2,COc1ccc(CNC2CCC3(CCC(=O)N3)CC2)cc1 (stereo not drawn),19.8
3,CN(C)CCCNCCC(c1ccccc1)C1CCOC(C)(C)C1 (stereo not drawn),16.1
4,CC(=O)Nc1nc(C)c(S(=O)(=O)NCCc2ccccn2)s1,-1.85
5,COc1cccc(CN2CCCCCC2c2cccc(C)c2)c1O (stereo not drawn),56.1
6,COCc1ccccc1CNC(=O)CNc1cccc(Cl)c1OC,-28.2
7,Cc1ccc(-c2ccccc2CC2CNCCNC2=O)c(C)c1 (stereo not drawn),33
8,Cc1ccc(CN2Cc3c(C(=O)N4CCOCC4)nn(C)c3C2)s1,-17.1
9,C1CC(CN2CCc3c(nnn3CC3CC3)C2COCC2CC2)C1 (stereo not drawn),43.3
10,Cc1ccc(CN(C)C(=O)C(C)n2ccnc2C(C)C)o1 (stereo not drawn),33
11,COc1ccc(C2CCCN2C(=O)NCCn2ccnc2)cc1OC (stereo not drawn),-20.965
12,CC(C)c1cc(C(=O)N2CCc3ccccc3C2C(=O)O)nn1C (stereo not drawn),-28
13,Cc1nc(CN2CCC3(CCN(Cc4cnn(C)c4)C3)C2=O)cs1 (stereo not drawn),25.3
14,Cc1oc(-c2cccc(F)c2F)nc1CN(C)CCC(C)(C)O,16
15,CC(C)Cn1ncc(C(=O)NS(=O)(=O)c2ccccc2)c1C1CC1,79.7
16,O=C1NCCCCC1NCc1csc(-c2ccc(F)cc2)n1 (stereo not drawn),-7.17
17,COc1ccc(OC2CCN(C(=O)c3ccc(C)[nH]c3=O)CC2)cc1,29.85
18,O=C1NCC[C@]12CN(Cc1ccoc1)C[C@H]2c1ccccc1,-38.1
19,Cc1cc(C)c(CNC(=O)NCc2ccc3c(c2)CCC3)c(=O)[nH]1,30.2
20,Cn1ccc2c(C(=O)NCCCN3CCCC3)cccc21,55.9
21,Cc1noc(C(C)N2CCN(c3ncnc4sccc34)CC2)n1 (stereo not drawn),68.8
22,CCS(=O)(=O)N1CCOC2(CCCN(c3ccccn3)C2)C1 (stereo not drawn),50.7
23,CCc1nccn1C1CCCN(C(=O)c2ccc3c(c2)OCCO3)C1 (stereo not drawn),52.5
24,Cc1nc(CN2C(=O)CCC23CCN(Cc2ccccn2)CC3)cs1,19.4
25,Cn1cc(CN2CCn3cc(Cn4cccn4)nc3C2)cn1,-6.23
26,O=C(CC1CC1)N1C[C@@H](O)[C@H](N2CCN(c3ccccc3)CC2)C1,30.25

# — ChEMBL document CHEMBL4513216, “Probing the Open Global Health Chemical Diversity Library for Multistage-Active Starting Points for Next-Generation Antimalarials” (ACS Infect Dis, 2020)
